Results from PubChem BioAssay (Tox21).
Inconclusive results are not listed. Unmarked numbers belong to inactive results. Activity calls are given as the source filed them. Calls come from the whole dose curve; as a rule, active = well fitted cell-killing curve with a large enough effect in the repeat runs; inconclusive = weak or mixed curves, or effect the other way; inactive = no such curve, though single readings can be large or run the other way.

Test: qHTS assay for identifying genotoxic compounds that show differential cytotoxicity against isogenic chicken DT40 cell lines with known DNA damage response pathways - Rev3 mutant cell line (AID 743014); note: nearly all actives have a fitted effect of over 55% in size
Settings: chicken DT40 Rev3-/- viability, CellTiter-Glo, 40 h; series mostly up to 68.4 µM; activity, negative = cytotoxicity: at the top concentration
Text: National Center for Advancing Translational Sciences [NCATS]
NIH Chemical Genomics Center [NCGC]
U.S. Environmental Protection Agency [EPA]
National Institutes of Environmental Health Sciences [NIEHS]
National Toxicology Program [NTP]
U.S. Food and Drug Administration [FDA]
DNA repair pathways play a critical role in cellular homeostasis by repairing DNA damage induced by endogenous processes and xenobiotics. Isogenic chicken DT40 cell lines deficient in different DNA repair pathways can be used to identify genotoxic compounds and aid in characterizing the nature of the DNA damage induced. Two DNA repair-deficient cell lines with disrupted genes, Rad54/Ku70 or Rev3, were used to screen the Tox21 10K compound library. Possible genotoxicity was based on the presence of a significant increase in cytotoxicity in one or more of the DNA repair-deficient cell lines compared to that observed in the parental DNA repair-proficient cell line. CellTiter Glo viability assay (Promega, Madison, WI) was used to measure cell viability in these cells after compound treatment. This assay includes the data from the Rev3 mutant cell line.
Tox21 Assay Protocol Summary:
300 DT40 mutant cells in 5 uL/well were dispensed into white, solid-bottom 1536-well plates using a Multidrop Combi (ThermoFisher Scientific, Waltham, MA) dispenser. After the assay plates were incubated at 37 C/5% CO2 for approximately 0.5 hour, 23 nL of compounds dissolved in DMSO, positive controls or DMSO only was transferred into the assay plate by a pintool work station (Kalypsys, San Diego, CA). The assay plates were incubated at 37 C/5% CO2 for 40 hours. After 5 uL per well of CellTiter-Glo reagent was added into each well of the assay plates, the plates were incubated for 30 min at room temperature and the luminescence intensity of the plates was measured using a ViewLux (PerkinElmer, Shelton, CT) plate reader.
% is set by controls: 0 for no effect and ±100 for the full control effect; potency is the fitted concentration of half-maximal effect.

Compared with `N=C(N)N`, `CCCCCCCOC(C)=O` is lower in “activity, negative = cytotoxicity” value: 0.536% for the first, -3.75% for the second.

Going from `COCCCOc1cc(C[C@@H](C[C@H](N)[C@@H](O)C[C@H](C(=O)NCC(C)(C)C(N)=O)C(C)C)C(C)C)ccc1OC` to `Cc1nnc(C(=O)NC(C)(C)c2nc(C(=O)NCc3ccc(F)cc3)c(O)c(=O)n2C)o1`, the “activity, negative = cytotoxicity” value falls from 1.44% to 0.309%.

First: CN1CCN(C(=O)C2CCCCC2)CC1
Second: CCCC(=O)OC
The “activity, negative = cytotoxicity” value of the first is higher: 5.17% for the first, -7.1% for the second.

Compared with `Nc1cc(S(=O)(=O)O)ccc1O`, `CC(=O)Nc1ccc(S(=O)(=O)Nc2cc(C)on2)cc1` is higher in “activity, negative = cytotoxicity” value: -3.08% for the first, 4.13% for the second.

First: CC1=C(O)C(=O)CO1
Second: Cc1ccc2ccccc2n1
The “activity, negative = cytotoxicity” value of the first is higher: 3.82% for the first, -11% for the second.

First: OCCC(F)(F)C(F)(F)C(F)(F)C(F)(F)C(F)(F)C(F)(F)F
Second: CCCCCCC(O)CO (stereo not given)
The “activity, negative = cytotoxicity” value of the first is lower: -5.34% for the first, 8.29% for the second.

Compared with `CC(C)(O)c1ccc(C(C)(C)O)cc1`, `CC(C)(C)C(=O)CCc1ccc(Cl)cc1` is lower in “activity, negative = cytotoxicity” value: 0.44% for the first, -10.6% for the second.

Compared with `Clc1cc(Cl)c(Cl)c(Cl)c1Cl`, `Cc1ccccc1C#N` is higher in “activity, negative = cytotoxicity” value: -6.77% for the first, 4.41% for the second.

Going from `CNC(C)=O` to `CC(C)(C)C(=O)NCCCC(=O)O`, the “activity, negative = cytotoxicity” value rises from -24% to 7.82%.

First: CCC(C)c1nccnc1OC (stereo not given)
Second: CC(C)CC(O)Cc1ccccc1 (stereo not given)
The “activity, negative = cytotoxicity” value of the first is higher: 16.2% for the first, -2.89% for the second.

Compared with `c1coc(Cn2cccc2)c1`, `O=C(OOC(=O)c1ccccc1)c1ccccc1` is higher in “activity, negative = cytotoxicity” value: -24.3% for the first, 13.8% for the second.

Going from `CC/C=C\CCCCCCCCCCOC(C)=O` to `CCCCCCCCCCCBr`, the “activity, negative = cytotoxicity” value rises from -24.1% to -4.32%.

In the case of `COC(=O)c1ccc(C(=O)O)cc1`, the “activity, negative = cytotoxicity” value is reported as 1.17%.

Going from `C=CCOC(=O)CCCCCCCC` to `CCCCCCCCC1CO1` (stereo not given), the “activity, negative = cytotoxicity” value rises from -5.57% [at 95 µM] to 4.15% [at 95 µM].

Going from `C=CC(=O)OCC[N+](C)(C)C` to `CCCC(=O)CC`, the “activity, negative = cytotoxicity” value falls from -0.134% [at 95 µM] to -2.35% [at 95 µM].

Compared with `C=CCn1cc[n+](C)c1`, `O=Cc1ccc(C(=O)O)cc1` is higher in “activity, negative = cytotoxicity” value: 3.08% [at 95 µM] for the first, 3.27% [at 95 µM] for the second.

Going from `CC(C)C[P+](C)(CC(C)C)CC(C)C` to `CCN(CC)CC`, the “activity, negative = cytotoxicity” value rises from -3.05% [at 95 µM] to 13.4% [at 95 µM].

Compared with `CCC(C)(C)C`, `CCCCCCCCCCCCCCBr` is higher in “activity, negative = cytotoxicity” value: -0.532% [at 95 µM] for the first, 0.588% [at 95 µM] for the second.

Going from `CCCCCCCCCCCCCCCC(=O)OC` to `CNCCc1ccccn1`, the “activity, negative = cytotoxicity” value rises from -1.79% [at 31.4 µM] to 15.8% [at 31.4 µM].

For `CC(C)(Sc1cc(C(C)(C)C)c(O)c(C(C)(C)C)c1)Sc1cc(C(C)(C)C)c(O)c(C(C)(C)C)c1`, the “activity, negative = cytotoxicity” value was 0.502% [at 31.4 µM].

Molecule `CN(C)CCCN(C)C` has an activity, negative = cytotoxicity of -13% [at 8.53 µM].

With `CC(C)OC(=O)C(C(=O)OC(C)C)=C1SC=CS1` the Potency was 26.6 µM (active).
